D2 PAM-1: potentiates the human D2 dopamine receptor allosterically; DiscoveRx D2 beta-arrestin cells, luminescence, 90 min; 100% = 57 uM dopamine signal; potentiation, % (concentration not given with the values); 360,000 compounds, 0.23% hits; AID 624464; in the data active = potentiation above about 50%; inconclusive = mostly about 30% to 49%
Target sequence (P14416 whole entry, looked up): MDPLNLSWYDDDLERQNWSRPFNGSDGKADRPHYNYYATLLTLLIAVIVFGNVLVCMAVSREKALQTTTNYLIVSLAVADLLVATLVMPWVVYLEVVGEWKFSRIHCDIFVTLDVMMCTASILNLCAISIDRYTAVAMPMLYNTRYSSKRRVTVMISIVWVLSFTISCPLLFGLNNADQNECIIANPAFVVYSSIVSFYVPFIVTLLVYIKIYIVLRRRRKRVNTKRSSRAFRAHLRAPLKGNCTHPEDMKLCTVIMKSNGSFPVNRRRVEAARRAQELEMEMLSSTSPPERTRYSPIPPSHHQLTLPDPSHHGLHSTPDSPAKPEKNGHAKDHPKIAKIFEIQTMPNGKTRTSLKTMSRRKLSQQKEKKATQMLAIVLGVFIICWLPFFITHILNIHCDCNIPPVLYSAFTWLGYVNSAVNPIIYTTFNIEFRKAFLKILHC
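PathHunter D2 cells, attached overnight at 37 deg C, received compound in DMSO plus dopamine at EC20 (50 nM final) for 90 min at 37 deg C. Beta-arrestin recruitment was read as luminescence after 1 h with detection reagent at ambient temperature.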
D2 ag-1: human D2 receptor agonism in beta-arrestin assay; 360,000 compounds, 0.084% hits; activation, % (no concentration beside the values); P14416; DiscoveRx PathHunter D2 beta-arrestin, luminescence, 90 min; 100% = 57 uM dopamine signal; AID 624465; in the data active = activation above about 40%; inconclusive = between about 15% and that limit
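Agonist mode: compounds alone added to overnight-plated D2 PathHunter cells for 90 min at 37 C, with 57 uM final dopamine (EC100) defining full response. Beta-arrestin recruitment detected by chemiluminescent reagent, read after 1 h at ambient temperature.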
D2 ag-2: agonists of human D2 dopamine receptor; P14416; HEK293 T-REx D2 cells, calcium flux agonist mode; activation, % at 2 µM; 340,000 compounds, 0.53% hits;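 active = activation over 3 SD above normal in the single-dose calcium agonist read, cut at about 30% in these data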
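HEK293 Trex D2 cells, tetracycline-induced, o/n 30 C 5% CO2; no-wash Ca dye, RT 30–90 min; 10-cycle baseline, 23 nl cpd added, kinetic Ca read 180 s; agonist hits = positive Ca response.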
D2 antagonist: antagonists of human D2 dopamine receptor; P14416; HEK293 TREx D2 cells, calcium flux, dopamine EC80; 340,000 compounds, 2% hits; inhibition, % at 10 µM; in the data active = inhibition above about 30%; inactive = below that, where a call was filed
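Compounds are added to dye-loaded, induced HEK293 T-REx cells coupled to calcium release via D2; after a 3 min kinetic read an EC80 dopamine stimulus is given and fluorescence is recorded for 3 more min.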
D2 PAM-2: positive allosteric modulators of human D2 dopamine receptor; P14416; HEK293 T-REx D2, calcium flux, EC20 dopamine potentiation; potentiation, % at 10 µM; 340,000 compounds, 0.34% hits; AID 485347;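 active = potentiation over 3 SD above the plate norm, cut at about 30% in these data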
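Tetracycline-induced HEK293 T-REx cells force-coupled to calcium signalling expressed D2; compounds were pin-added after a 10 s baseline, read kinetically 180 s, then an EC20 dopamine challenge followed with a further 180 s calcium read.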
D3 ag: confirmation of human D3 dopamine receptor agonists, beta-arrestin | shares compounds with D2 ag-2 | Potency, µM (doses to about 76.9 µM), usual class: activators | DiscoveRx D3 beta-arrestin cells, luminescence, 90 min | 2,300 compounds, 4% hits | AID 720506; note: nearly all actives have a fitted effect of over 70% in size
D2 ag-3: D2 receptor agonism, beta-arrestin counterscreen | Potency, µM (highest dose often 76.9 µM), most hits filed as activators | DiscoveRx PathHunter D2 beta-arrestin, luminescence, 90 min; response scale: percent relative to full dopamine signal | 2,300 compounds, 5.9% hits | shares compounds with D2 ag-2 | AID 720507; note: nearly all actives have a fitted effect of over 70% in size
Hits are given with their value; – = inactive; ? = inconclusive; · = not tested or not shown; ! = not active in a repeat. This is a sample that favours compounds with a hit; in the whole collection about 2.4% have one here. Unless noted, calls come from the whole dose curve; as a rule, active = well fitted activation curve with a large enough effect; inconclusive = small, poorly fitted or top-dose-only effect; inactive = flat fitted curve, though single readings scatter.

SMILES	D2 PAM-1	D2 ag-1	D2 ag-2	D2 antagonist	D2 PAM-2	D3 ag	D2 ag-3
O=C(c1ccco1)N1CCN(C(=O)c2ccco2)CC1	–	–	·	·	·	·	·
COc1ccc(Nc2nc3ccccc3n3c(N)nnc23)cc1	·	·	–	·	–	·	·
CCOP(=O)(OCC)C(NC(=O)c1cccs1)c1ccccc1 (stereo unspecified)	–	–	–	–	–	·	·
O=S(=O)(c1ccc(Br)cc1)N1CCCN(Cc2ccccc2F)CC1	–	–	41.0	–	–	–	–
Cc1cc(C)nc(/N=C(\N)Nc2ccc(OCCC(C)C)cc2)n1	–	–	83	52	–	–	–
CCCN(CCC)c1ccc(C2N=C(N)Nc3nc4ccccc4n32)cc1 (stereo unspecified)	·	·	–	·	–	·	·
c1ccc(CN2CCN(c3nc(-c4ccccc4)nc(-n4ccnc4)n3)CC2)cc1	–	–	–	–	–	·	·
Cc1ccc(CSCC(=O)N2CCN(Cc3ccc4c(c3)OCO4)CC2)cc1	–	–	45.0	–	–	–	–
O=C(CC1COc2ccccc2O1)NCc1ccccc1 (stereo unspecified)	–	–	–	–	–	·	·
COc1ccc(OC)c(NC(=O)c2cccc(N3C(=O)C4C5CCC(C5)C4C3=O)c2)c1 (stereo unspecified)	–	–	·	·	·	–	?
CN(Cc1ccc(Cl)cc1)C(=O)c1ccccc1SCC(=O)N1CCCC1	–	–	·	·	–	–	–
O=C1CCC(C(=O)N2CCN(c3ccccc3)CC2)CN1CC1CCCCC1 (stereo unspecified)	–	–	62	–	–	–	?
CCC(C)c1ccc(NC(=S)NN2CCOCC2)cc1 (stereo unspecified)	–	–	–	–	–	·	·
O=C(COC(=O)C1CC(O)CN1S(=O)(=O)c1ccc(Cl)cc1)c1ccccc1 (stereo unspecified)	–	–	–	–	–	·	·
CC(C)(C)[C@H]1COC(=O)[C@H](NC(=O)OCC2c3ccccc3-c3ccccc32)C/C=C\C[C@@H](CC(=O)N(CCO)Cc2ccccc2)C(=O)N1	–	–	·	·	·	·	·
CC(C)N(Cc1nc(-c2ccccc2)no1)C(=O)c1ccc(Cl)cc1	–	–	51	–	–	–	–
O=C(c1cccc(C(=O)N(c2ccccn2)C2CCCCC2)c1)N(c1ccccn1)C1CCCCC1	–	?	70	62	–	–	?
O=C(COC(=O)c1ccccc1)NCC1COc2ccccc2O1 (stereo unspecified)	–	–	·	·	·	·	·
N#Cc1c(/N=C/c2ccc(-c3ccccc3C(=O)O)o2)sc2c1CCCC2	–	–	65.8	–	–	?	?
COc1cc(CN2CCN(c3ncccn3)CC2)cc(OC)c1	–	56	88	87	–	?	2.8µM
CC(C(O)c1ccc(O)cc1)N1CCC(Cc2ccccc2)CC1 (stereo unspecified)	–	–	33!	77	–	–	–
Cc1cc(=O)oc2cc(OC(C)C(=O)Nc3nccs3)ccc12 (stereo unspecified)	–	–	·	·	·	–	–
Cc1ccc(-c2nn(Cc3ccccc3)cc2C(=O)NCC2CCCO2)cc1 (stereo unspecified)	–	–	–	–	–	·	·
Cc1cccc(OCCC(=O)OCC(=O)Nc2c(C)nn(-c3ccccc3)c2C)c1	–	–	–	–	–	·	·
O=C1c2ccccc2NC(c2ccccc2)N1NS(=O)(=O)c1ccccc1 (stereo unspecified)	–	–	–	–	–	·	·
SMILES	D2 PAM-1	D2 ag-1	D2 ag-2	D2 antagonist	D2 PAM-2	D3 ag	D2 ag-3
Cc1cc(C)cc(NC(=O)CCn2c(=O)c3cccn3c3ccccc32)c1	–	–	–	–	–	·	·
Cc1ccc(NC(=O)N2CCCC(c3ccccc3)C2)cc1 (stereo unspecified)	–	?	·	·	·	–	–
CC(O)[C@@H](C(=O)N1CCNCC1)n1cc(CCCCN)nn1 (stereo partly specified)	–	–	–	–	–	·	·
O=C(Nc1ccc(-c2nc3ccccc3o2)cc1)c1cc(-n2cnnc2)ccc1Cl	–	–	–	–	–	?	–
CCCCN(C)CCCNC(=O)CC1Oc2ccccc2NC1=O (stereo unspecified)	–	–	85.2	62.5	–	?	?
CCOC(=O)c1c(SCC(=O)Nc2nc3ccccc3s2)nc(=O)[nH]c1C	·	·	–	·	–	·	·
O=C(Nc1ccc2oc(-c3ccccc3)nc2c1)c1cc(-n2cnnc2)ccc1Cl	–	–	·	·	·	·	·
CC[n+]1c(-c2ccc(C)cc2)csc1Nc1c(C)n(C)n(-c2ccccc2)c1=O	–	–	66	52	–	–	–
COc1ccc(C2CC(c3ccccc3)=NN2C(=O)COC(=O)/C=C/c2ccc(O)c(OC)c2)cc1 (stereo unspecified)	–	–	–	–	–	·	·
COc1ccc(C(=O)O)cc1NC(=S)NC(=O)CSc1ccc(Cl)cc1	–	–	–	–	–	–	–
Cc1cc(C(=O)OCC(=O)NCc2ccccc2)c2ccccc2n1	–	–	·	·	·	·	·
COc1ccc(/C(N)=N/OC(=O)c2cccc([N+](=O)[O-])c2)cc1	–	–	–	–	–	·	·
c1ccc(COc2cccc(CN3CCCCC3)c2)cc1	–	–	·	·	–	·	·
CCOC(=O)Cc1csc(NC(=O)CN2CCOCC2)n1	–	–	–	–	–	–	–
C[C@@H]1CN([C@H](C)CO)C(=O)CCCn2nncc2CO[C@H]1CN(C)Cc1ccccc1C(F)(F)F	–	–	·	·	·	·	·
O=C(c1cc(-c2ccc(F)cc2)on1)N1CCCC1	–	–	–	–	–	–	–
COc1ccc(Nc2nc(CC(C)=O)ns2)cc1	–	–	–	–	–	·	·
N#CC(C(=O)OCc1ccccc1)c1nc2ccccc2nc1N1CCOCC1 (stereo unspecified)	–	–	–	–	–	–	–
COc1ccc(NC(=O)CC23CC4CC(CC(Br)(C4)C2)C3)c(OC)c1	–	–	–	–	–	·	·
CS(=O)(=O)n1c2ccccc2c(=O)n1-c1ccccc1CCl	–	–	·	·	·	·	·
Cc1ccc(-c2nc(CS(=O)(=O)CC(=O)NCCc3ccccc3)c(C)o2)cc1	·	·	–	·	–	·	·
O=C(CCN1CCN(c2ccccc2)CC1)Nc1ccc2c(c1)OCO2	–	?	103	108	–	?	?
COc1ccc(NC2CCCN(C(=O)c3ccc(C(C)=O)s3)C2)cc1 (stereo unspecified)	–	–	–	–	–	·	·
CN=c1scc(C)n1/N=C/c1cc(Br)c(O)c(OC)c1	–	–	–	–	–	·	·
